# PubChem BioAssay AID777 (Sanford-Burnham Center for Chemical Genomics, 2007)
# About 19,000 (20%) of roughly 96,000 compounds were called active. Not all results are given here. A number with no mark means an inactive call.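 The calls were made as follows: active = blocking of liver enzyme CYP2C9 beyond about 50% at 5 µM (limit read from the data); inactive = the rest.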
# Molecular target: Cytochrome P450 2C9 (Homo sapiens) (UniProt P11712)
# Experiment: blockers of cytochrome P450 2C9 activity – biochemical, luminescence, ADME assay, primary screen (AID 777)
# Details: CYP2C9 Supersomes, luciferin-H conversion, at 5 µM, active compounds read high
# Cytochrome P450 2C9 (Homo sapiens), sequence (P11712 whole entry, looked up): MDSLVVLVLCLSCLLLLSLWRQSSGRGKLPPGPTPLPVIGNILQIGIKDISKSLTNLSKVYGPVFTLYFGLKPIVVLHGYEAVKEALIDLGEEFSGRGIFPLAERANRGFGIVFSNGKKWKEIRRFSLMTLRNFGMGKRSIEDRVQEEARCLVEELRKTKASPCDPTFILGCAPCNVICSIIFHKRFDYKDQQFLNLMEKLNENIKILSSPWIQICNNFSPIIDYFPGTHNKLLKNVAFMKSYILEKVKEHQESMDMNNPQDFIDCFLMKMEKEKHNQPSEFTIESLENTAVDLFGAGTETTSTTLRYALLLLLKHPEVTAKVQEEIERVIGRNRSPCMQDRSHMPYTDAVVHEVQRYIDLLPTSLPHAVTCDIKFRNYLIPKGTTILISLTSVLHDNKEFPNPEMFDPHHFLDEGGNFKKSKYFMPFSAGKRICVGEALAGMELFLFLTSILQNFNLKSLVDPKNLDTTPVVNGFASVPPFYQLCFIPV
row,SMILES,inhibition
1,CCOC(=O)c1[nH]c2ccc(OC)cc2c1NC(=O)N1CCOCC1,-9.2%
2,COc1ccccc1-n1cnc2cc(C(=O)NCC3CCCO3)ccc21 (stereo not drawn),-36.5%
3,CCOC(=O)N1CCC(C(N)=O)CC1,-7.1%
4,O=C1CN(c2nc(-c3ccccc3)c3cc(Br)ccc3n2)c2ccccc2N1,-6.3%
5,CC(C)(C)C(=O)c1cnc(Nc2ccccc2)s1,33.1%
6,CCN(CC)S(=O)(=O)c1ccc2c3c(cccc13)C(=O)S2,-46.8%
7,CCS(=O)(=O)N1CCCC(C(=O)NCc2ccc(C)cc2)C1 (stereo not drawn),6.9%
8,CC(C)(C)c1csc(NC2=NS(=O)(=O)c3ccccc32)n1,17.4%
9,Oc1ccc(/C=N/NC2=NCCCCC2)c(O)c1,-17.7%
10,CC(C)(C)n1nnc(CCc2nnn(C(C)(C)C)n2)n1,3.2%
11,COc1ccc(OC)c2[nH]c(=O)c(CCNC(=O)C(C)(C)C)cc12,-7%
12,CCCCOC(=O)NCN1C(=O)C2C3C=CC(C3)C2C1=O (stereo not drawn),-5.7%
13,CC1CCN(C(=O)Cn2cc(C(=O)c3ccco3)c3ccccc32)CC1,28.3%
14,O=S(=O)(O)c1nc2ccccc2n1Cc1ccc(Cl)cc1Cl,74.7% (active)
15,Cn1cccc1Cc1nnc(SCC(=O)NCc2ccc3c(c2)OCO3)n1CCc1ccccc1,55% (active)
16,O=C(NCc1ccccc1)C1CCCN(S(=O)(=O)c2cccs2)C1 (stereo not drawn),81.9% (active)
17,N/C(Cc1ccc([N+](=O)[O-])cc1)=N\OC(=O)COc1ccc2ccccc2c1,4.4%
18,Cc1noc(NS(=O)(=O)c2ccc(N3CC(O)=C(c4ccccc4)C3=N)cc2)c1C,3.3%
19,COc1c(C(=O)N2CCCC2)ccc2ccccc12,-19.3%
20,C=CCn1c(SCn2nnc3ccccc3c2=O)nnc1-c1ccc(Cl)cc1,67.1% (active)
21,Cc1nn2c(c1-c1ccccc1)N=C(c1ccco1)CC2c1ccccc1 (stereo not drawn),63.5% (active)

row,SMILES,inhibition
1,CCc1nnc(NS(=O)(=O)c2ccc(NS(=O)(=O)c3ccccc3)cc2)s1,77.5% (active)
2,CC(C)Nc1nc(N(c2ccccc2)c2ccccc2)nc(-n2ccnc2)n1,29%
3,O=C(CSc1nnc(-c2ccncc2)n1C1CCCCC1)Nc1ccccc1,38.6%
4,COc1ccc(N2CCN(C(=O)CSc3nc4cc(OC)c(OC)cc4cc3C#N)CC2)cc1,26.1%
5,CCOC(=O)c1[nH]c(C)c(C(=O)OCC(=O)N2c3ccccc3CC2C)c1C (stereo not drawn),10.7%
6,O=C(c1ccccc1)N1CCN(C(=O)N2CCCCC2)CC1,1.9%
7,O=C(O)Cc1ccc(NC(=O)c2cccs2)cc1,-6.9%
8,Cc1cc(SCC(=O)c2ccccc2)nc(SCC(=O)c2ccccc2)n1,66.3% (active)
9,CCCOc1cc(C)c(S(=O)(=O)n2nnc3ccccc32)cc1C,-0.2%
10,CCc1nnc(NC(=O)CCC(=O)O)s1,-9.1%
11,CCOC(=O)C1=C(C)NC2=C(C(=O)CC(C)(C)C2)C1c1ccsc1 (stereo not drawn),39.8%
12,COCCCNC(=O)c1ccc2c(c1)ncn2-c1ccccc1OC,-38.2%
13,Cc1cccc(NC(=O)COc2ccccc2C)n1,19.4%
14,Cc1ccc(C(=O)N2CCN(C3CCCCC3)CC2)s1,25.8%
15,Cn1c2ccccc2c2c(C(=O)N3CCN(c4ccc(F)cc4)CC3)cn(C3CCCC3)c(=O)c21,89.6% (active)
16,CCOC(=O)c1cc2ccccc2nc1C,-27.3%
17,Cc1csc(NC(=O)C2CCCN2C(=O)OCC(C)C)n1 (stereo not drawn),21.7%
18,CCN(CC)CCCNC(=O)CCc1ccccc1,1.4%
19,CCOc1ccc(CCNC(=O)C2CCN(c3ccc(N4CCOCC4)nn3)CC2)cc1OCC,14%
20,C=C(Br)CN1CCN(CC(=C)Br)CC1,-1.7%
21,COc1ccc2[nH]c(=O)c(CN(Cc3nnnn3CCc3ccccc3)CC3CCCO3)cc2c1 (stereo not drawn),68% (active)

row,SMILES,inhibition
1,COc1ccc(CC(=O)Nc2nc3n(n2)C(c2ccccc2)CC(=O)N3)cc1OC (stereo not drawn),-5.5%
2,CCOc1ccccc1NC(=O)Nc1cc(OC)ccc1OC,4.9%
3,Cc1ccc(CCn2c3c(c4ccccc42)CN(C)CC3)cn1,-27.5%
4,Cc1ccc(-c2nnc(SC(C)C#N)n2N)cc1 (stereo not drawn),1.1%
5,COc1ccc(Br)cc1S(=O)(=O)N1CCN=C1C,-27.3%
6,CC(C)Cc1nc(N2CCOCC2)c(C#N)c2c1CCC2,39.5%
7,Cc1c2cnn(-c3ccccc3)c(=O)c2c(C)n1CCCC(=O)N1CCN(C)CC1,-0.9%
8,CN1CCc2c(sc3c2c(NCc2ccco2)nc2nnnn23)C1,45.7%
9,CCCCC(=O)N/N=C(\C)CC(=O)Nc1cc(Cl)ccc1OC,-51.9%
10,CN(NC(=O)c1ccccc1)c1nc2ccccc2nc1C(F)(F)F,15.5%
11,COc1ccc(C2CC(=O)C=C(NCC3CCCO3)C2)cc1 (stereo not drawn),9.3%
12,O=S(=O)(Nc1ccccc1N1CCOCC1)c1ccc(Cl)s1,10.6%
13,O=C(CCS(=O)(=O)c1cccc2nsnc12)N1CCN(c2ccccc2F)CC1,-136%
14,COc1cc(C2C(C#N)=C(C)NC3=C2C(=O)CC(C)(C)C3)ccc1O (stereo not drawn),58.5% (active)
15,C/C(Cl)=C\Cn1c(Nc2cccc(C)c2)nc2c1c(=O)n(C)c(=O)n2C,-7.8%
16,CCOc1cc(C)c(Cl)cc1S(=O)(=O)n1nnc2ccccc21,39.1%
17,Cc1ccccc1NC(=O)c1cnn(-c2ccccc2)c1NC(=O)c1ccco1,1.2%
18,COc1cccc(-c2cc3nc4c(c(N5CCC6(CC5)OCCO6)n3n2)CCCC4)c1,49.8%
19,COC(=O)c1ccc(CN(c2ccccc2OC)S(=O)(=O)c2cccs2)o1,94.6% (active)
20,CCOC(=O)N1CCN(S(=O)(=O)c2ccc(C(=O)Nc3ccc(F)cc3F)cc2)CC1,18.7%
21,CCOC(=O)c1ccc(NC(=O)CSc2nnc(COc3ccccc3OC)n2C)cc1,11.7%
